Laboratory results published in PubChem BioAssay AID493169 (National Center for Advancing Translational Sciences (NCATS), 2011).
Inconclusive results are not listed. A call without a number means that no potency is given here. Active and inactive are the calls of the source. Calls follow the shape of the dose curve; as a rule, active = well fitted inhibition curve with a large enough effect; inconclusive = small, poorly fitted or top-dose-only effect; inactive = flat fitted curve, though single readings scatter.

Test: CHOP2 Reporter Counterscreen Assay for Inhibitors of Ubiquitin-specific Protease USP2a;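 also: activated enterokinase alone at 50 pM in a cell-free format rather than USP2a or CHOP2; nearly all actives have a fitted effect of over 55% in size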
Conditions: purified enterokinase, fluorogenic substrate, 485/531 nm; series mostly up to 38.3 µM
In short: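 Cell-free counterscreen with pre-activated enterokinase alone (50 pM final) in 20mM Tris-HCl pH 8.0, 2mM CaCl2, 2mM beta-mercaptoethanol, 0.05% CHAPS; compound preincubation 30 min RT, reporter substrate 25nM final, fluorescence read after 10 min (Ex 485/Em 531).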
Potency is read from the fitted curve at half-maximal effect.

| Structure (SMILES) | Potency |
| --- | --- |
| CSC1=NCCN1C(=O)Cc1ccc(F)cc1 | inactive |
| COc1ccc2nc(C)cc(SCC(=O)N/N=C/c3c(OC)ccc4ccccc34)c2c1 | inactive |
| O=C(O)c1cccc(-n2cccc2/C=C2/NC(=O)N(c3ccc(Cl)cc3)C2=O)c1 | 2 µM (active) |
| N=c1sccn1CC(=O)Nc1ccc(S(=O)(=O)N2CCOCC2)cc1 | inactive |
| O=C(Nc1nnc(SCCC2OCCO2)s1)C1CC(=O)N(c2ccc(F)cc2)C1 (stereo not given) | 11.2 µM (active) |
| CC(=O)c1ccc(Nc2ncnc3c2oc2ccccc23)cc1 | inactive |
| Nc1nc(NCCO)nc(NCC2CCCO2)c1[N+](=O)[O-] (stereo not given) | inactive |
| C=CCOc1cccc(C2C(C(=O)c3ccco3)=C(O)C(=O)N2CCN(CC)CC)c1 (stereo not given) | inactive |
| CCO[C@H]1OC(C(=O)N2CCCCCCC2)=C[C@@H](c2ccc(C(F)(F)F)cc2)[C@@H]1CCCO | inactive |
| Cc1ccc(-c2ccc(CCC(=O)O)n2NC(=O)c2cccs2)cc1 | inactive |
| COC(=O)CCC(=O)Nc1sc2c(c1C#N)CCCC2 | inactive |
| CCC(C(=O)NCc1ccccc1OC)n1nc(C)n2c(cc3occc32)c1=O (stereo not given) | inactive |
| Cc1ccc(-c2nc(N/N=C/c3ccncc3)c3ccccc3n2)cc1 | inactive |
| O=C(NCCOC(=O)c1ccccc1C(=O)OCCNC(=O)c1cccnc1)c1cccnc1 | inactive |
| c1ccc(Nc2c3c(nc4ncnn24)CCC3)cc1 | inactive |
| CCOc1ccc2nc(NC(=O)Nc3ccccc3)sc2c1 | inactive |
| CC(=O)C1=C(O)C(=O)N(c2nnn(C)n2)C1c1cccs1 (stereo not given) | inactive |
| Cc1ccc(C(=O)N(c2c(C)n(C)n(-c3ccccc3)c2=O)C(C)C)cc1 | inactive |
| COc1cc(C(=O)OC2CCCCC2=O)cc(OC)c1C (stereo not given) | inactive |
| CCOc1ccc(C(=O)c2ccc(OCC)c(N)c2)cc1N | inactive |

| Structure (SMILES) | Potency |
| --- | --- |
| Cc1ccc(C(=O)c2coc3c2C(=O)C(=O)c2ccccc2-3)cc1 | inactive |
| O=C(CSc1ccc2nnc(-c3cccc(F)c3)n2n1)N1CCCc2ccccc21 | inactive |
| Cc1ccc(NC(=O)c2cc3c(=O)oc4ccccc4c3s2)nc1 | inactive |
| O=C(OCc1nc2ccccc2[n+]([O-])c1C(=O)c1ccccc1)c1cccs1 | inactive |
| O=c1cc(CO)oc(CN2CCN(Cc3ccccc3)CC2)c1O | inactive |
| Cc1nc2n(n1)CC(O)CS2 (stereo not given) | inactive |
| Cn1c(C(=O)NCCN2CCOCC2)cc2c(=O)n(C)c3ccccc3c21 | inactive |
| Cc1cccc(NCc2nc(-c3ccccc3)no2)c1 | inactive |
| Cc1sc2nc(CN3CCN(c4ccc(O)cc4)CC3)[nH]c(=O)c2c1C | inactive |
| CC1CCN(CC(O)COc2cccc(F)c2)CC1 (stereo not given) | inactive |
| Cc1c(NC(=O)C2CCCN2S(=O)(=O)c2ccc(Cl)cc2)c(=O)n(-c2ccccc2)n1C (stereo not given) | inactive |
| CCNC1=C(Cl)C(=O)c2ccccc2C1=O | inactive |
| O=C(N/N=C/c1ccc(-c2ccc(Cl)c(C(=O)O)c2)o1)c1cc2c(ccc3ccccc32)o1 | 11.2 µM (active) |
| Cc1cc(NS(=O)(=O)c2ccc(Nc3nc(-c4ccc(C)c(C)c4)cs3)cc2)no1 | inactive |
| CCOC(=O)c1[nH]c2ccc(OC)cc2c1NC(=O)CCN1CCCC(C)C1 (stereo not given) | inactive |
| COc1ccc(CN(Cc2cc3cc(C)ccc3[nH]c2=O)C(=O)N(C)C)cc1 | inactive |
| O=C(NNC(=O)c1cc2ccccc2cc1O)Nc1ccccc1F | inactive |
| Cc1cc(SCC(=O)Nc2ccccc2)nc(C)n1 | inactive |
| Cc1ccc(NC(=O)CSc2nc(O)cc(=O)n2-c2ccc(C)cc2)cc1 | inactive |
| N#Cc1c(SCC(=O)Nc2nc3ccccc3s2)sc2c(O)cc(=O)[nH]c12 | 10 µM (active) |
